Data: PubChem BioAssay (NCI)
Compounds without any hit were thinned out: in the full panel of roughly 79,000, 15% have a hit. Cut-off read from the data, not from the text of the source: active = growth inhibition above about 70%; inactive = the rest.

Experiments:
[1] = NCI Yeast Anticancer Drug Screen. Data for the rad50 strain (AID 155);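 note: 0% = growth of vehicle-only cultures of the same strain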; conditions: S. cerevisiae rad50 strain growth inhibition; at 50.0 µM; active compounds read high
Method in brief: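 Cells are treated with compound, grown, and their growth is then scored against vehicle-only cultures of the same repair-deficient yeast strain.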

[2] = NCI Yeast Anticancer Drug Screen. Data for the mec2-1 strain (AID 157); conditions: S. cerevisiae mec2-1 strain, at 50.0 µM, active compounds read high
Method in brief: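 mec2-1 yeast strain, carrying an alteration in DNA damage repair or cell cycle control, was exposed to compounds; growth inhibition was measured relative to vehicle-treated controls.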

[3] = NCI Yeast Anticancer Drug Screen. Data for the sgs1 mgt1 strain (AID 161);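 note: 0% = growth of cultures given vehicle only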; conditions: S. cerevisiae sgs1 mgt1 strain, at 50.0 µM, active compounds read high
Method in brief: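 Growth of a repair-deficient yeast mutant was monitored after compound treatment and expressed as inhibition relative to vehicle-treated cultures.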

[4] = NCI Yeast Anticancer Drug Screen. Data for the cln2 rad14 strain (AID 165);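 note: 0% = growth equal to vehicle treated cultures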; conditions: S. cerevisiae cln2 rad14 strain, at 50.0 µM, active compounds read high
Method in brief: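 Yeast carrying cln2 and rad14 alterations (cell cycle control and DNA damage repair) were exposed to compounds. Growth inhibition was measured against vehicle-treated controls.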

[5] = NCI Yeast Anticancer Drug Screen. Data for the bub3 strain (AID 167); conditions: S. cerevisiae bub3 mutant strain, at 50.0 µM, active compounds read high
Method in brief: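 Part of a panel of yeast mutants defective in DNA damage repair or cell cycle regulation. Each strain is grown with compound, and inhibition is calculated relative to solvent-treated cultures.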

[6] = NCI Yeast Anticancer Drug Screen. Data for the mlh1 rad18 strain (AID 175); conditions: S. cerevisiae mlh1 rad18 strain growth inhibition; at 50.0 µM; active compounds read high
Method in brief: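 Growth inhibition of the yeast strain was measured after compound exposure and expressed relative to vehicle-treated controls. The strain carries defined defects in DNA damage repair.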

Measured: growth inhibition

C(=C1c2c(ccc3ccccc23)Oc2ccc3ccccc3c21)c1ccccc1
inactive: [1] 14.3% | [2] 10.6% | [3] 12.3% | [4] -30.1% | [5] 1.65% | [6] 14.3%

CC(C)CC(=O)NS(=O)(=O)c1ccccc1
inactive: [1] -6.15% | [2] 5.05% | [3] -3.05% | [4] 5.2% | [5] -17.4% | [6] -22.2%

Nc1nc(=O)n(C2OC(CO)C(O)C2O)cc1F (configuration not stated)
inactive: [1] 10.8% | [2] -10.2% | [3] 4.4% | [4] -3.1% | [5] 11.5% | [6] 7.6%

O=C(Nc1ccc(S(=O)(=O)N2CCCCC2)cc1)OC1CCCCCC1
inactive: [1] 10.1% | [2] 1.1% | [3] -8.5% | [4] 14.5% | [5] -4.05% | [6] 10.6%

O=C(NCCNc1ccccc1)C12CC3CC(CC(C3)C1)C2
inactive: [1] -4.2% | [2] 1.35% | [3] -3.9% | [4] -2.4% | [5] 19.1% | [6] 9.5%

CC(C)C1OC(c2ccccc2)OCC1(C)C (configuration not stated)
inactive: [1] -14.8% | [2] -18.2% | [3] -4.15% | [4] -39.2% | [5] -4.15% | [6] 6.35%

CCCCCCCCCCCCCCCCCC(=O)OCC1OC(OC)C(NC(=O)N(CCCl)N=O)C(O)C1O (configuration not stated)
inactive: [1] 16.3% | [2] -6.85% | [3] -4.8% | [4] 13.7% | [5] 21.4% | [6] 9.15%

O=P1(c2ccccc2)C(c2ccccc2)=CC=C1c1ccccc1
inactive: [1] 23.4% | [2] 9.8% | [3] 18.1% | [4] 6.6% | [5] 12.3% | [6] 31.2%

COc1ccc(NC(=O)Nc2cccc(Cl)c2C)c(OC)c1
inactive: [1] -0.9% | [2] 9.3% | [3] 32.8% | [4] -3.15% | [5] 9.85% | [6] 5.6%

N#CCc1n[nH]c(Cc2ccccc2)n1
inactive: [1] 2.35% | [2] 6.6% | [3] 3.9% | [4] 7.6% | [5] 0.8% | [6] 12.4%

O=C(/C=C/c1ccccc1)CC(=O)c1ccccc1.O=C(/C=C/c1ccccc1)CC(=O)c1ccccc1.[Cu]
inactive: [1] -17.1% | [2] -10.7% | [3] -15.7% | [4] -35.8% | [5] -2.45% | [6] -15.9%

Cc1c(C)c(CO)c(C)c(C)c1CO
inactive: [1] -15.8% | [2] -19.4% | [3] 15.8% | [4] 4.9% | [5] 12.1% | [6] -2.1%

CC1(C)CCCN1C(=O)Nc1ccc([N+](=O)[O-])cc1[N+](=O)[O-]
inactive: [1] 4.1% | [2] -7.7% | [3] 5.4% | [4] -12.6% | [5] -4.15% | [6] -14.1%

O=C(OCCO)c1ccc(O)c(O)c1
inactive: [1] 14.6% | [2] -4.65% | [3] 3.1% | [4] -25.8% | [5] -6.1% | [6] 7.55%

N#CCCOCc1ccccc1
inactive: [1] -46.8% | [2] -23.8% | [3] -1.05% | [4] -3.15% | [5] -15.1% | [6] 0.55%

O=c1[nH]cnc2c1sc(=S)n2-c1ccccc1
inactive: [1] 7.15% | [2] -10.5% | [3] 10.2% | [4] 6.7% | [5] -12.3% | [6] -2.4%

O=[N+]([O-])C(=C1NCCN1)C(Cl)=C(Cl)Cl
inactive: [1] -43% | [2] -27.9% | [3] 5.3% | [4] -18.6% | [5] -1.2% | [6] -26%

CC1=CC(=O)Nc2ccccc2S1
inactive: [1] 43.2% | [2] 29.2% | [3] 59.2% | [4] 17% | [5] 56% | [6] 23.6%

Nc1nc2nc(-c3ccccc3)[nH]c2c(=O)[nH]1
inactive: [1] -3.7% | [2] 6.75% | [3] -0.15% | [4] -52.2% | [5] -15.1% | [6] -12.4%

O=[N+]([O-])c1cc(Br)c2ccccc2c1
inactive: [1] 6.7% | [2] 4.9% | [3] 6.45% | [4] 2% | [5] 18.2% | [6] 15.1%

c1ccc(-c2nc(-c3ccccc3SSc3ccccc3-c3nc(-c4ccccc4)nn3-c3ccccc3)n(-c3ccccc3)n2)cc1
inactive: [1] -14.5% | [2] -6.3% | [3] 0.8% | [4] 3.25% | [5] -8.8% | [6] 18.9%

O=c1n(CCO)nc2n1CCCN2
inactive: [1] 7.3% | [2] 10.9% | [3] 7.2% | [4] -15.8% | [5] 7.5% | [6] 5.6%

O=[n+]1c2c(n([O-])c3ccccc31)CCCCC2
inactive: [1] 19.6% | [2] -12.7% | [3] -1.9% | [4] -32.5% | [5] -8.35% | [6] -2.85%

CC(=O)C/C(C)=N\NC(=O)c1ccc([N+](=O)[O-])cc1
inactive: [1] -6.15% | [2] -16.8% | [3] 5.65% | [4] 7.35% | [5] 9.9% | [6] 19.6%

C=C1C(=O)O[C@@H]2/C=C(/C)[C@@H](OC(C)=O)C[C@@H](O)/C(C)=C\[C@@H](OC(=O)[C@]3(C)O[C@@H]3C)[C@@H]12
inactive: [1] 11.3% | [2] -0.85% | [3] 16.2% | [4] 20.5% | [5] 13.4% | [6] -63.6%

CCOC(=O)C(C)(Cc1cccc2ccccc12)C(=O)OCC
inactive: [1] -33.6% | [2] -19.3% | [3] 5.1% | [4] -54.2% | [5] 29.8% | [6] -24.9%

CSC(=S)n1nc(-c2ccccc2)c(N=Nc2ccccc2[N+](=O)[O-])c1-c1ccccc1
inactive: [1] 31.6% | [2] 12.5% | [3] 20.2% | [4] -30.9% | [5] 18.6% | [6] 29.9%

Cc1ccccc1CCCC(C(=O)O)C(=O)O
inactive: [1] -18.8% | [2] -7.75% | [3] 10.8% | [4] -2.8% | [5] -1.55% | [6] 1.75%

BrC1C2=C(c3ccccc31)C(Br)c1ccccc12 (configuration not stated)
inactive: [1] 14.9% | [2] 4.05% | [3] 15.3% | [4] 28.8% | [5] -12.3% | [6] 1.7%

CCOC(=O)c1ncn2c1[nH]c(=O)c1ccccc12
inactive: [1] -6.95% | [2] -16.6% | [3] -8.9% | [4] 1.2% | [5] -9.5% | [6] -10.6%

N#CCN1C(=O)c2ccccc2C1=O
inactive: [1] 6% | [2] -2.85% | [3] 1.45% | [4] 2.15% | [5] 3.15% | [6] -15.8%

COc1cc(S(=O)(=O)O)ccc1N=N/C(=N\Nc1ccc(S(=O)(=O)O)cc1OC)C(N)=O
inactive: [1] -42.1% | [2] 5.55% | [3] 8.9% | [4] 18.6% | [5] -1.95% | [6] 7.7%

NC(=O)N/N=C(\CCC(=O)N(Cc1ccccc1)Cc1ccccc1)CC(=O)c1ccc(F)cc1
inactive: [1] -1.5% | [2] 10.8% | [3] -30.9% | [4] 18.8% | [5] -7.9% | [6] -14.9%

C=C1C(=O)OC2CC3(C)C=CC(=O)C(=C)C3CC12 (configuration not stated)
inactive: [1] 6.75% | [2] 20.6% | [3] 34.4% | [4] 39.9% | [5] 26.8% | [6] 23.4%

COc1ccc(C(C#N)C(=O)CCC(=O)C(C#N)c2ccc(OC)c(OC)c2)cc1OC (configuration not stated)
inactive: [1] 28.3% | [2] 2.9% | [3] -8.65% | [4] -15.3% | [5] -2.8% | [6] 26.8%

O=C(c1ccc(Cl)cc1Cl)N(/N=C/C=C/c1ccccc1)c1nnc(-c2ccccc2)c(-c2ccccc2)n1
inactive: [1] -17.1% | [2] 8.8% | [3] -21.3% | [4] 32.5% | [5] 2.2% | [6] 13%

CCN(CC)CCOC(=O)c1ccc(N=Nc2ccc(O)cc2O)cc1
inactive: [1] -12.8% | [2] -2.7% | [3] -1.3% | [4] -21.7% | [5] -24.5% | [6] -17.1%
